# Results: PubChem BioAssay (NCATS)
# Inconclusive results are not listed. A call without a number means that no potency is given here. Active and inactive are the calls of the source. Unless noted, the call rests on the fitted dose curve; in most records, active means well fitted curve in the direction sought with a large enough effect; inconclusive means small, poorly fitted or top-dose-only effect, or another doubt; inactive means no such curve, though single readings can be large; an effect the other way counts as inactive or inconclusive.
# What was measured:
# [1] = biological target: Rap guanine nucleotide exchange factor 3 (Homo sapiens) (UniProt O95398); test: Confirmatory qHTS for agonist of cAMP-regulated guanine nucleotide exchange factor 3 (EPAC1) (AID 1645881);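 further: EPAC1 catalysed release of BODIPY-GDP from Rap1B seen as fluorescence loss; nearly all actives have a fitted effect of over 75% in size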
# Chain of Rap guanine nucleotide exchange factor 3 (Homo sapiens) (O95398 whole entry, looked up): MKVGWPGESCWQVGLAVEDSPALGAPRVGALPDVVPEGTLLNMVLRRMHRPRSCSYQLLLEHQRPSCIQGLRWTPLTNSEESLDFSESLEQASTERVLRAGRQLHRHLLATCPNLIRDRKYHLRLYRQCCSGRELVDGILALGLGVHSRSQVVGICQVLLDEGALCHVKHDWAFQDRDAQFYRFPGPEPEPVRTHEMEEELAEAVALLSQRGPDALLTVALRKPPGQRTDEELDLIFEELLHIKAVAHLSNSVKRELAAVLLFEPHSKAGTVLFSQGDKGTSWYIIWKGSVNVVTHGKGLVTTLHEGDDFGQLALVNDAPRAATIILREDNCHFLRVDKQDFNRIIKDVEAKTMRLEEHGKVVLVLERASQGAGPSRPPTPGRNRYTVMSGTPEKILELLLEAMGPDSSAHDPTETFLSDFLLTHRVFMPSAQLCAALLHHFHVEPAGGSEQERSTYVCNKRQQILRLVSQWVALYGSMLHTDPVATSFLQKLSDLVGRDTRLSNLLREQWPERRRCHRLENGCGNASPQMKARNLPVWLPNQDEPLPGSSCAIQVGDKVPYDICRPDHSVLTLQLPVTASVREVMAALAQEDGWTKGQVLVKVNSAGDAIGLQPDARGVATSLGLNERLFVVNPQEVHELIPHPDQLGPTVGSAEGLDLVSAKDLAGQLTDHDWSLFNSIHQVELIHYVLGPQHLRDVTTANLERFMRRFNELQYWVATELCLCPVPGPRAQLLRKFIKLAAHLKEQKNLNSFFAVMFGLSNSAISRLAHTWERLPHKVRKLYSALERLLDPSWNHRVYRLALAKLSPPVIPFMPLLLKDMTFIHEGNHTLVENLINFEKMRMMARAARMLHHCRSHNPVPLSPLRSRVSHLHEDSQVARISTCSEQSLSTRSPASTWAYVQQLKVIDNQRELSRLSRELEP
# [2] = biological target: Androgen receptor (Homo sapiens) (UniProt P10275); test: qHTS assay for small molecule antagonists of androgen receptor signaling (AID 588516; active means well fitted curve in the direction sought with a large enough effect in the signal ratio, with a control signal flat, not every such curve was filed as active; the % refers to the signal ratio; further: potency means the concentration at half of the fitted maximal effect)
# Chain of Androgen receptor (Homo sapiens) (P10275 whole entry, looked up): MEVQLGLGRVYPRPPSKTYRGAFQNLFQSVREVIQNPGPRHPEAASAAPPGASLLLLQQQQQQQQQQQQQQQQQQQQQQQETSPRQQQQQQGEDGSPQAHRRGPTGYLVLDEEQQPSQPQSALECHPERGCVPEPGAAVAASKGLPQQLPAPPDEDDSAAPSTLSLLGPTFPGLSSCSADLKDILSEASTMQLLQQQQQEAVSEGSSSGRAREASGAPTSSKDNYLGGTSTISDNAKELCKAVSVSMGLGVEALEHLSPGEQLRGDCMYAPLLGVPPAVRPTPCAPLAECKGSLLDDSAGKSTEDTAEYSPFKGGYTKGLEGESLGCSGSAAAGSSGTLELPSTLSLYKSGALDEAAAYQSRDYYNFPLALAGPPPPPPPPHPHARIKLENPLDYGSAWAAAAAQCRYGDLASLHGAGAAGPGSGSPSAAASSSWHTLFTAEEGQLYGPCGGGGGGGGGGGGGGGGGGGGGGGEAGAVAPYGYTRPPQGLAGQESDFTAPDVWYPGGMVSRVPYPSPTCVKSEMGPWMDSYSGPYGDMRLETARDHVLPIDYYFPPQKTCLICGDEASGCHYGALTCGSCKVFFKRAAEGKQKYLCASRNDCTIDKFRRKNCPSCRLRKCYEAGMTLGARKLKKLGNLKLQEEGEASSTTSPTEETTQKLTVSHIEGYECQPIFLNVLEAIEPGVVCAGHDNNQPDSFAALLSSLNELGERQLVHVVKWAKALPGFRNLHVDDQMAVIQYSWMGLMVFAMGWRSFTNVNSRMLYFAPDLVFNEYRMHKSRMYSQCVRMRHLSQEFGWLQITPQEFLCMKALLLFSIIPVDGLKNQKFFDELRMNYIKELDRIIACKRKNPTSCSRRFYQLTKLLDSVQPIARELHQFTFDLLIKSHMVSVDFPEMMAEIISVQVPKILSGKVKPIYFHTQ
# How it was run: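 Antagonist mode: inhibition of R1881-stimulated (10 nM final) bla reporter in GeneBLAzer AR HEK 293 cells, 16 h at 37C, compounds titrated. IC50 and efficacy from Hill-equation fits of 405/460–530 nm FRET ratios.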
# [3] = biological target: Luciferin 4-monooxygenase (Photinus pyralis) (UniProt P08659); test: Biochemical firefly luciferase enzyme assay for NPC (AID 624030); further: nearly all actives have a fitted effect of over 70% in size; further: potency means the concentration at half of the fitted maximal effect
# Chain of Luciferin 4-monooxygenase (Photinus pyralis) (P08659 whole entry, looked up): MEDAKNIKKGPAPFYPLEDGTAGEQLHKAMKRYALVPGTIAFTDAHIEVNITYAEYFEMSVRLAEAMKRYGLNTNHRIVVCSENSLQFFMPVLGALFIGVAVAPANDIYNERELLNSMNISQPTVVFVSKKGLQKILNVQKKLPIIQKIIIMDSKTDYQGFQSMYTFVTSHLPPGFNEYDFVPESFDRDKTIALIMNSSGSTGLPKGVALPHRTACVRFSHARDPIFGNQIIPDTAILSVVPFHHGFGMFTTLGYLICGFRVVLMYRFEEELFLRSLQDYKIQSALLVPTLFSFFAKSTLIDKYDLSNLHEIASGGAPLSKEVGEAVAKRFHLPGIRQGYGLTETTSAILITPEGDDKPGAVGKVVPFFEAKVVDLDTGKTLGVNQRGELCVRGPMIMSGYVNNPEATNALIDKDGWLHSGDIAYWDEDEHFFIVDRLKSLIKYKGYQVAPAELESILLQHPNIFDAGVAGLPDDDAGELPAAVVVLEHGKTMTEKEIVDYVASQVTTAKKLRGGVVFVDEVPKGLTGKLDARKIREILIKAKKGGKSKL
# How it was run: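 Purified P. pyralis luciferase at 10 nM in 50 mM Tris Acetate (final), luminescence read within 5 minutes of enzyme addition to compounds. Activity normalised to PTC124 versus DMSO; concentration-response curves classed by r2, magnitude and activity.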
# [4] = S16 Schwann cell viability assay (CellTiter-Glo assay) (AID 624031); further: nearly all actives have a fitted effect of over 70% in size; further: potency means the concentration at half of the fitted maximal effect
# How it was run: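 CellTiter-Glo ATP luminescence counter-screen in untransfected S16 rat Schwann cells, 24h compound exposure at 37 degree Celsius after overnight seeding (500-750 cells/well); response scaled between cell-free wells and DMSO (0% activity), curves classed by r2 and magnitude.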
# [5] = test system: 7G8; test: qHTS profiling for inhibitors of Plasmodium falciparum proliferation (AID 504749); further: nearly all actives have a fitted effect of over 60% in size; further: potency means the concentration at half of the fitted maximal effect; conditions: P. falciparum in erythrocytes, SYBR Green DNA, 72 h; series mostly up to 12.8 µM
# How it was run: (§1)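 Each compound contacts P. falciparum-infected red blood cells for 72 h at 37 C; lysis buffer (Tris, EDTA, saponin, Triton X, SYBR Green I) is added and fluorescence measured next morning; values normalized to controls.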
# [6] = test system: CP191; test: as above; conditions: P. falciparum in erythrocytes, SYBR Green DNA, 72 h; series mostly up to 28.7 µM
# How it was run: as §1
# [7] = test system: CP260; test: as above; conditions: P. falciparum in erythrocytes, SYBR Green DNA, 72 h; series mostly up to 28.7 µM
# How it was run: as §1
# [8] = test system: CP335; test: as above; conditions: P. falciparum in erythrocytes, SYBR Green DNA, 72 h; series mostly up to 12.8 µM
# How it was run: as §1
# [9] = test system: DIV14; test: as above; conditions: P. falciparum in erythrocytes, SYBR Green DNA, 72 h; series mostly up to 28.7 µM
# How it was run: as §1
# [10] = test system: DIV17; test: as above; conditions: P. falciparum in erythrocytes, SYBR Green DNA, 72 h; series mostly up to 28.7 µM
# How it was run: as §1
# [11] = test system: Dd2; test: as above; conditions: P. falciparum in erythrocytes, SYBR Green DNA, 72 h; series mostly up to 28.7 µM
# How it was run: as §1
# [12] = test system: JCK; test: as above; conditions: P. falciparum in erythrocytes, SYBR Green DNA, 72 h; series mostly up to 28.7 µM
# How it was run: as §1
# [13] = test system: PC15; test: as above; conditions: P. falciparum in erythrocytes, SYBR Green DNA, 72 h; series mostly up to 28.7 µM
# How it was run: as §1
# [14] = test system: TAB165; test: as above; conditions: P. falciparum in erythrocytes, SYBR Green DNA, 72 h; series mostly up to 28.7 µM
# How it was run: as §1
# [15] = biological target: RecQ-like DNA helicase BLM (Homo sapiens) (UniProt P54132); test: qHTS Validation Assay for Inhibitors of Bloom's syndrome helicase (BLM) (AID 2364)
# Chain of RecQ-like DNA helicase BLM (Homo sapiens) (P54132 whole entry, looked up): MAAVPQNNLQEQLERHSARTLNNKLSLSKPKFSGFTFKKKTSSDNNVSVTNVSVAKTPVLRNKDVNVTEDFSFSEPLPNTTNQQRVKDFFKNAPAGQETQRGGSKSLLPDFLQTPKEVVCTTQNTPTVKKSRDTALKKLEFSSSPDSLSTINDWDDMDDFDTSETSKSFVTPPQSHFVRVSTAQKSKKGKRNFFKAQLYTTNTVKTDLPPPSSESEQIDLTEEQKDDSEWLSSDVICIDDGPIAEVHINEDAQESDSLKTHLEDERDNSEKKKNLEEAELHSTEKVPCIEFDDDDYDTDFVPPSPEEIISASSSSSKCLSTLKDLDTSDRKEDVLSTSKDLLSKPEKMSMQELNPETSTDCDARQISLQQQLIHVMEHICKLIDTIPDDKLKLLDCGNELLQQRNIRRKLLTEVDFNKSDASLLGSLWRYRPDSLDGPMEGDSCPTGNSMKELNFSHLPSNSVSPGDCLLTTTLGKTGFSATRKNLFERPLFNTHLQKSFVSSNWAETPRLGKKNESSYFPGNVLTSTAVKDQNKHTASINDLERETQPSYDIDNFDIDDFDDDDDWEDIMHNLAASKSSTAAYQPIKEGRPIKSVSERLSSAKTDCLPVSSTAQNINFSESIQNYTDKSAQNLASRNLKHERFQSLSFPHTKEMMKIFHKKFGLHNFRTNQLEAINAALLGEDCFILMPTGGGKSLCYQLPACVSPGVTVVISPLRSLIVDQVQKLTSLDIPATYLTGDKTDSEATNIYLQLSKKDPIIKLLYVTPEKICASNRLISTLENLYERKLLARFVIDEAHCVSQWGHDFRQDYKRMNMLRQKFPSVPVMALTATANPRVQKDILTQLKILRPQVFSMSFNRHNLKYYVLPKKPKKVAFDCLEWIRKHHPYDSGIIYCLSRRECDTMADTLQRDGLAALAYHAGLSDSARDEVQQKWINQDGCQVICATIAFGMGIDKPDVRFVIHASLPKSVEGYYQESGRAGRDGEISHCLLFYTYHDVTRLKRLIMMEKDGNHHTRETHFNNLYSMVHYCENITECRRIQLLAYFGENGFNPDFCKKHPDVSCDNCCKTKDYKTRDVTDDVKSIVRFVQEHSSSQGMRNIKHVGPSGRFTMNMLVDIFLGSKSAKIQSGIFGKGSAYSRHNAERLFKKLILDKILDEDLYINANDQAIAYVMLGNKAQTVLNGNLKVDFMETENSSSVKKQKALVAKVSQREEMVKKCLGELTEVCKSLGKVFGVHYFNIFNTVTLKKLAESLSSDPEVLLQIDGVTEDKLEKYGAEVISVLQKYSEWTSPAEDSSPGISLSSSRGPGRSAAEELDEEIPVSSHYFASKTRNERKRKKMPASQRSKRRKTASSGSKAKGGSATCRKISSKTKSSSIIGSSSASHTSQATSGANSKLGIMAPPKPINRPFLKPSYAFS
# How it was run: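 50 nM BLM preincubated 15 min at room temperature with compound in pH 8.0 Tris buffer containing 2.5 ug/ml poly(dI-dC); started with 200 nM TAMRA/BHQ-2 forked duplex and 2 mM ATP (final). Unwinding read as TAMRA fluorescence increase, two reads 2 h apart.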
# [16] = biological target: Chromobox protein homolog 1 (Homo sapiens) (UniProt P83916); test: qHTS Validation Assay for Inhibitors of HP1-beta Chromodomain Interactions with Methylated Histone Tails (AID 488953); further: potency means the concentration at half of the fitted maximal effect; nearly all actives have a fitted effect of over 50% in size
# Chain of Chromobox protein homolog 1 (Homo sapiens) (P83916 whole entry, looked up): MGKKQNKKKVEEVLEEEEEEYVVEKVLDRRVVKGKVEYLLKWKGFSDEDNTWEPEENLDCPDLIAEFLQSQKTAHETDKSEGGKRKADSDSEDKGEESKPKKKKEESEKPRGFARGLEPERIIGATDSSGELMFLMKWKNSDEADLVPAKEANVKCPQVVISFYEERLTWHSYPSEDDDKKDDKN
# How it was run: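 AlphaScreen proximity signal from streptavidin donor and nickel chelate acceptor beads (final 10 ug/mL) after 30 min dark incubation. Compounds had 30 min at room temperature with preformed complex of 50 nM HP1-beta and 50 nM b-H3(1-18)K9me3 in PBS pH 7.4 with 0.01% Tween-20.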
# [17] = Validation screen for small molecules that induce genotoxicity in human embryonic kidney (HEK293T) cells expressing luciferase-tagged ELG1 (AID 493106)
# How it was run: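 ELG1-luciferase reporter readout (ONE-Glo, 30 min, room temperature) after 16 hr compound treatment at 37 °C of HEK293T cells at 2,000 per well. Rising luminescence flags genotoxic stress.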
# [18] = Inducers of the Endoplasmic Reticulum Stress Response (ERSR) in human glioma: Validation (AID 504836)
# How it was run: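 Stably transfected U87-MG glioma cells carrying a GRP78-based luciferase sensor; 16 h compound incubation. Luminescence end-point read 10 min after Bright-Glo addition at room temperature.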
# [19] = biological target: Retinoic acid receptor RXR-alpha (Homo sapiens) (UniProt P19793); test: qHTS assay for small molecule agonists of retinoid X receptor alpha signaling (AID 588544; calls by dose curve)
# Chain of Retinoic acid receptor RXR-alpha (Homo sapiens) (P19793 whole entry, looked up): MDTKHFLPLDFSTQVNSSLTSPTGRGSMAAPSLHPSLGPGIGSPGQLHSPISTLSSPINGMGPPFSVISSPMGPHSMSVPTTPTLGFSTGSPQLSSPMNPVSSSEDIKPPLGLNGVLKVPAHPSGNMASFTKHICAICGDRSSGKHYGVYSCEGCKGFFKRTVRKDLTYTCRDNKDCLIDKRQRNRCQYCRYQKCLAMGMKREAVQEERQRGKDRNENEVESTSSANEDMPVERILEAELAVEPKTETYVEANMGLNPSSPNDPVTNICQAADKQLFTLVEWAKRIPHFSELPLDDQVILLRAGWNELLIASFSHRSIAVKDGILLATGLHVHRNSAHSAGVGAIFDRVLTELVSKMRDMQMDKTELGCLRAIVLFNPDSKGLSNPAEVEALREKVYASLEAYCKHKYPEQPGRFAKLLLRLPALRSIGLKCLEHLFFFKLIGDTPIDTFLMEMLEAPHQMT
# [20] = qHTS assay to identify small molecules that stimulate interleukin-8 (IL-8) secretion (AID 651758; active means well fitted activation curve with a large enough effect in the signal ratio; the % refers to the signal ratio)
# How it was run: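 Compounds are added to THP-1 cells (2000 per well) and left 16 hrs at 37 C. A labeled anti-IL-8 antibody pair is then added, and IL-8 secretion is measured by time-resolved FRET after 1-3 hrs at room temperature.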
compound,measurement,setting,value
CCOC(=O)c1[nH]c2ccc(OC)cc2c1C(SCC(=O)O)c1ccc(C(F)(F)F)cc1 (stereo not drawn),Potency,[1],inactive
C[C@H]1CCCC(=O)CCC/C=C/c2cc(O)cc(O)c2C(=O)O1,Potency,[2],44.7 µM (active)
[Hg+][c]1ccccc1,Potency,[3],8.09 µM (active)
same,Potency,[4],1.14 µM (active)
same,Potency,[5],1.78 µM (active)
same,Potency,[6],inactive
same,Potency,[7],inactive
same,Potency,[8],10.7 µM (active)
same,Potency,[9],9.53 µM (active)
same,Potency,[10],13.5 µM (active)
same,Potency,[11],inactive
same,Potency,[12],11.2 µM (active)
same,Potency,[13],7.94 µM (active)
same,Potency,[14],inactive
C[C@]12CC[C@H](OS(=O)(=O)O)CC1=CCC1C2CC[C@]2(C)C(=O)CC[C@@H]12 (stereo partly drawn),Potency,[3],inactive
same,Potency,[4],inactive
same,Potency,[5],inactive
same,Potency,[6],inactive
same,Potency,[7],inactive
same,Potency,[8],inactive
same,Potency,[9],inactive
same,Potency,[10],inactive
same,Potency,[11],inactive
same,Potency,[12],inactive
same,Potency,[13],inactive
same,Potency,[14],inactive
C[C@]12CC[C@@H](O)CC1CCC1C2CC[C@]2(C)C(=O)CC[C@@H]12 (stereo partly drawn),outcome,[15],inactive
O=C(O)C1C2CCC(O2)C1C(=O)O (stereo not drawn),outcome,[15],inactive
S=C(S)N1CCCC1,Potency,[16],44.7 µM (active)
same,outcome,[17],inactive
same,outcome,[18],inactive
COc1cc(OC)c(/C=C2/C(=O)Nc3ccccc32)c(OC)c1,Potency,[16],31.6 µM (active)
same,outcome,[17],inactive
same,outcome,[18],inactive
O=NN(c1ccccc1)c1ccccc1,Potency,[19],inactive
same,Potency,[20],inactive
Cc1ccccc1N,Potency,[20],inactive
Cc1cccc([N+](=O)[O-])c1,Potency,[19],inactive
